EPAC1 agonist: activates human EPAC1 exchange factor. 360,000 tested, 0.073% active. EPAC1 agonist qHTS, biochemical assay; response scale: 100% = response to 6.5 mM cAMP. Potency, µM (top dose mostly 154 µM), for inactives: top-dose activation, actives largely listed as activators. O95398; further: nearly all actives have a fitted effect of over 60% in size
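Read-out is the fluorescence drop as BODIPY-GDP leaves Rap1B (480 nm excitation, 540 nm emission), recorded every 5 minutes over 30 minutes. Reactions held 100 nM EPAC1, 250 nM Rap1B–BODIPY-GDP and 50 uM GDP, with 6.5 mM cAMP setting full activation.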
EPAC1 antag: EPAC1 (human) antagonism | Potency, µM (series often up to 115 µM), without a hit: at the highest dose activity change, negative = inhibition, most hits filed as inhibitors | EPAC1 GEF assay, Rap1b-BODIPY-GDP exchange fluorescence | AID 720709 | O95398 | 360,000 tested, 0.14% active;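 further: plate controls were vehicle for no effect and positive control for full effect; nearly all actives have a fitted effect of over 50% in size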
EPAC2 ag: EPAC2 (human) agonism. 360,000 tested, 0.079% active. Q8WZA2. AID 720711. EPAC2 activation, biochemical qHTS; response scale: 100% = 6.5 mM cAMP response. Potency, µM (series often up to 154 µM), inactives show at the top dose activation, hits mostly activators; further: nearly all actives have a fitted effect of over 50% in size
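Fluorescence exchange assay: 100 nM EPAC2 with 250 nM RAP1B-BODIPY-GDP and 50 uM GDP; compounds tested as a concentration-titration series (qHTS). Loss of Rap1-bound BODIPY-GDP fluorescence read at 480/540 nm; data normalized to 6.5 mM cAMP.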
Rango complex inh: prevents formation of the Rango-importin beta complex; 340,000 tested, 0.031% active; Potency, µM (top dose mostly 92.2 µM), without a hit: at the highest dose inhibition of complex formation; Q14974; Rango CFP/YFP FRET sensor + importin beta, 45 min; AID 540263; calls by dose curve;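 further: 0% = DMSO wells and 100% = buffer wells lacking importin beta; nearly all actives have a fitted effect of over 15% in size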
Target sequence (Q14974 whole entry, looked up): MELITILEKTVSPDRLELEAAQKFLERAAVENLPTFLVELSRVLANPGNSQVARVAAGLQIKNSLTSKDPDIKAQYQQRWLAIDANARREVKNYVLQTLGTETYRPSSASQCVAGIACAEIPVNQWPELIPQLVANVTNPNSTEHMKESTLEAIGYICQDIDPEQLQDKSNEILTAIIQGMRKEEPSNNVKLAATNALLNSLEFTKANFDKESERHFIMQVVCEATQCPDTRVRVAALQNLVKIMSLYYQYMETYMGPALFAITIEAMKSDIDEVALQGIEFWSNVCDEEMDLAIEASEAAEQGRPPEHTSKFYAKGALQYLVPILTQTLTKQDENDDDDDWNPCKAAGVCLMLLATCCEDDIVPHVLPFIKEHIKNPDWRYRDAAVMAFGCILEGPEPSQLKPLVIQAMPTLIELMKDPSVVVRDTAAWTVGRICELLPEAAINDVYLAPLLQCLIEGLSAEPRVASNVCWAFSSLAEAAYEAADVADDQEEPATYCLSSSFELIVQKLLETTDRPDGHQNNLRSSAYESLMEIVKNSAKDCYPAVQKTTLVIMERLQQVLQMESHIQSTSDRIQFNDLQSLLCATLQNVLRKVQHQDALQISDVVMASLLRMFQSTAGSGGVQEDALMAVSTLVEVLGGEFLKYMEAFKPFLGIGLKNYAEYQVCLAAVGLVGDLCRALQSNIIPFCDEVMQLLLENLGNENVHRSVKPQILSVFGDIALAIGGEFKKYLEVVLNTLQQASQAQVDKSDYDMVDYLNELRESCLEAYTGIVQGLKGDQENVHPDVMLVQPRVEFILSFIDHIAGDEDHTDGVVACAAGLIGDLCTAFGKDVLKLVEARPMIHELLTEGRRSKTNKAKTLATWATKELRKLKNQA
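FRET biosensor Rango (snurportin 1 IBB between N-terminal EYFP and C-terminal Cerulean), 50 nM in PBS/1 mM DTT/0.02% Tween-20/0.1% BSA, preincubated 5 min RT with compound; 0.125 microM importin beta added, 45 min RT, CFP/YFP FRET ratio read.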
Rango release inh: prevents RanGTP from dissociating the Rango-importin beta complex; Biochemical FRET Rango-importin beta, RanGTP-induced dissociation; Potency, µM (titrated, usually from 46.1 µM), without a hit: at the top dose activity change, negative = inhibition; 340,000 tested, 0.071% active; calls by dose curve; further: % of control where 0% means no effect; nearly all actives have a fitted effect of over 45% in size
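Rango/importin beta premix (0.1/0.25 uM final), PBS + 1 mM DTT + 0.02% Tween-20 + 0.1% BSA; cpd 5 min RT; FRET pre-read; + RanGTP-RCC1 (0.6 uM Ran, 2 mM GTP, 0.2 uM RCC1); 45 min RT; FRET post-read, ex 430, em 486/530 nm.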
EPAC2 antag: EPAC2 (human) antagonism | Q8WZA2 | EPAC2 GEF exchange of Rap1B-BODIPY-GDP, fluorescence | Potency, µM (series often up to 114 µM), without a hit: at the highest dose activity, negative = inhibition, usual class: inhibitors | 360,000 tested, 0.18% active; further: on the % scale 0 is the no-effect control and ±100 the full control effect; nearly all actives have a fitted effect of over 45% in size
* marks the source's active call; other numbers are inactive results; ? = inconclusive; / = no result given; [ ] = another dose, or the depositor's remark. Shown are actives, neighbours in structure and some others; about 0.48% of the full set was active somewhere. Unless noted, the call rests on the fitted dose curve; in most records, active means well fitted curve in the direction sought with a large enough effect; inconclusive means small, poorly fitted or top-dose-only effect, or another doubt; inactive means no such curve, though single readings can be large; an effect the other way counts as inactive or inconclusive. Potency means the concentration at half of the fitted maximal effect.

SMILES	EPAC1 agonist	EPAC1 antag	EPAC2 ag	Rango complex inh	Rango release inh	EPAC2 antag
CCn1c(SCC(=O)NNC(=O)c2ccc(OC)cc2)nnc1-c1ccco1	13.7%	-18.5%	3.7%	3.1%	1.6%	-5.5%
CCNC(=O)N1c2ccc(OCC)cc2C(C)=CC1(C)C	1.2%	-1.3%	0.7%	?	2.06µM*	-9.4%
CCOc1ccccc1C(=O)NC(C(=O)OCn1nnc2ccccc2c1=O)C(C)C (stereo unspecified)	2.7%	13.5%	5.8%	/	/	-1.6%
N#C/C(=C\c1ccc(Sc2ccc(Cl)cc2)o1)c1nc2ccccc2[nH]1	8.1%	7.0%	100µM*	?	?	36.1%
O=C1/C(=C/C=C/c2ccco2)SC(=S)N1c1ccc(O)cc1	14.6%	?	10.5%	-4.0%	-1.6%	23.0%
Cc1ccccc1NC(=O)COC(=O)c1ccc(CSc2ccc(Cl)cc2)cc1	2.7%	-11.6%	7.2%	-2.4%	2.0%	25.4%
CCN1CC=C2C(C#N)=C(N)C(C#N)(C#N)C(CCc3ccccc3)C2C1 (stereo unspecified)	100µM*	?	50.1µM*	?	?	44.7µM*
CCc1ccc(OCCCC(=O)Nc2nnc(C3CCCO3)s2)cc1 (stereo unspecified)	-8.0%	-11.1%	7.0%	0.2%	-5.3%	-2.1%
CCN(CC1COc2ccccc2O1)C(=O)CN1C(=O)NC(C)(c2ccccc2)C1=O (stereo unspecified)	-2.2%	13.6%	15.6%	-4.9%	12.2%	-5.0%
C=CCSc1nc(-c2ccc(OC)cc2)c(C#N)c(=O)n1CC=C	-3.7%	-7.5%	-3.4%	-2.6%	-8.1%	39.8µM*
Cc1ccc(NC(=O)/C=C/c2ccc([N+](=O)[O-])s2)cc1	4.1%	2.0%	19.1%	-13.4%	0.731µM*[inhibitor]	1.4%
CCc1nnc(NS(=O)(=O)c2ccc(NC(=S)NC(=O)/C=C/c3ccc(F)cc3)cc2)s1	-6.3%	22.4µM*	-1.1%	-2.9%	-7.1%	-2.7%
CC1CCC2=NN(C(=O)c3ccco3)C(O)(C(F)(F)F)C2C1 (stereo unspecified)	-4.1%	-10.4%	-3.5%	2.4%	2.5%	50.1µM*
O=C(c1ccccc1)c1cccc2ccccc12	13.5%	-14.2%	11.2%	-0.4%	-5.4%	12.6µM*
Cc1cccn2c(=O)c3cc(C#N)c(=N)n(CCCN4CCOCC4)c3nc12	-7.8%	10.5%	3.3%	?	?	7.3%
N#Cc1c(C(F)(F)F)cc(-c2ccc(Cl)cc2)[nH]c1=O	-15.5%	39.8µM*	-1.6%	?	-28.9%	-9.3%
CCOC(=O)C1CCCCN1Cc1cccc(Oc2ccccc2)c1 (stereo unspecified)	-3.4%	-15.0%	2.9%	-2.6%	3.4%	39.8µM*
O=C(c1ccco1)N1N=C(C2CCCCC2)CC1(O)C(F)(F)F (stereo unspecified)	-4.1%	-19.2%	0.2%	-2.4%	-0.6%	?
COC(CNC(=O)c1cccnc1)OC	-5.9%	-0.4%	2.2%	-0.2%	-11.9%	28.1%
COc1ccc(C(O)c2nc(-c3ccncc3)cs2)cc1 (stereo unspecified)	-1.6%	-10.2%	9.4%	/	/	-18.2%
Cc1ccc(-n2nc3ccc(NC(=O)/C=C/c4ccco4)cc3n2)cc1	-1.0%	22.4µM*	-0.5%	?	-7.5%	-16.0%
O=C(O)CCCC(=O)N1CCCC1	6.3%	-17.3%	19.0%	0.0%	11.5%	4.6%
CCCCOc1c(Br)cc(/C=N/O)cc1OCC	-10.4%	?	-2.5%	4.2%	-0.8%	28.2µM*
N#Cc1c(C(F)(F)F)cc(-c2ccc(F)cc2)[nH]c1=O	-1.5%	-23.7%	-0.8%	-1.4%	12.0%	-12.2%
Cc1cc(N2CCCC2)nc2ccc(NC(=S)NCCCN3CCC(C)CC3)cc12	5.3%	9.6%	15.3%	2.5%	14.6µM*	-9.8%
SMILES	EPAC1 agonist	EPAC1 antag	EPAC2 ag	Rango complex inh	Rango release inh	EPAC2 antag
COc1cccc(/C(=N/O)C2CC2c2ccc(Cl)cc2)c1 (stereo unspecified)	20.5%	?	27.1%	-0.2%	0.9%	?
CCOc1cccc(/C=N/NC(=S)Nc2cc(S(=O)(=O)N3CCOCC3)ccc2N2CCOCC2)c1O	8.7%	-24.7%	-7.0%	?	3.66µM*	-0.6%
COc1cc(C2NC(=O)NC3=C2C(=O)OC3)cc(OC)c1OC (stereo unspecified)	-4.7%	1.4%	0.7%	-0.3%	-0.1%	8.4%
C=C1CCN(C(Cc2ccccc2)C(=O)OC)S(=O)(=O)c2ccc(F)cc21 (stereo unspecified)	-17.4%	-19.5%	11.9%	?	?	56.2µM*
C=CCOc1c(Br)cc(/C=N/O)cc1OCC	-3.1%	-10.2%	-10.0%	-3.6%	-18.1%	?
COc1ccc([C@@H]2C[C@H]3[C@@H](CN2S(=O)(=O)c2ccccc2)C(=O)C[C@@H](c2ccc(OC)cc2)N3S(=O)(=O)c2ccccc2)cc1	-9.3%	-18.3%	5.3%	/	/	2.3%
COc1cc(/C=C2\SC(=S)N(CC(=O)O)C2=O)ccc1OS(=O)(=O)c1ccc(C)cc1	-11.5%	89.1µM*	-11.6%	-0.1%	4.8%	?
CCN(CC1COc2ccccc2O1)C(=O)CN1C(=O)NC(C)(c2ccc(C)cc2)C1=O (stereo unspecified)	56.2µM*	-16.2%	3.0%	-0.9%	-2.3%	8.6%
CC(C)N(C(=O)[C@H]1CC(CC(=O)NC(C)(C)C)C(=O)N2CCc3c([nH]c4ccccc34)[C@]12C)C(C)C (stereo partly specified)	-9.9%	-5.9%	8.8%	0.5%	-1.0%	-17.9%
Cn1c(SCC(=O)NC(C)(C)C)nnc1-c1ccc(C(C)(C)C)cc1	-9.6%	19.2%	0.5%	-4.6%	-12.1%	3.0%
COc1ccccc1NC(=O)CC1Nc2ccccc2NC1=O (stereo unspecified)	4.4%	7.2%	-3.8%	?	11.6µM*	10.6%[57.1 µM]
CCOc1cc(/C=C(\C#N)C(=O)Nc2cccc(C(=O)O)c2)ccc1OCc1ccccc1Cl	8.5%	-22.0%	-2.5%	4.9%	0.8%	-26.9%
O=C(CSc1nc(O)cc(=O)n1-c1ccccc1)Nc1ccc2c3c(cccc13)CC2	-2.5%	79.4µM*	4.3%	3.1%	-1.5%	0.5%
CCN(C(=O)COC(=O)CCCc1c[nH]c2ccccc12)c1c(N)n(Cc2ccccc2)c(=O)[nH]c1=O	2.5%	11.0%	-2.8%	1.2%	0.1%	1.8%
COC(=O)C1=CN(c2ccc(OC)cc2OC)C(N)=C(C#N)C1c1ccccc1F (stereo unspecified)	-8.9%	-23.2%	-5.7%	/	/	2.6%

Screening data (PubChem)
